# Data published in PubChem BioAssay AID1851 (National Center for Advancing Translational Sciences (NCATS), 2009).
# Values joined by “and” are separate entries in the source; they are usually repeats but may differ in a detail not shown here. Identical values can stand only once. Among all 16,000 compounds or so, about 2,600 (16%) were called active. Another 20% or so got no clear call; they are omitted. Calls follow the shape of the dose curve; as a rule, active = well fitted curve in the direction sought with a large enough effect; inconclusive = small, poorly fitted or top-dose-only effect, or effect the other way; inactive = no such curve, though single readings can be large or run the other way. These entries were drawn from the full list. Some compounds were tested as several samples or in several runs, with calls that do not always agree.
# Molecular target: Cytochrome P450 2D6 (Homo sapiens) (UniProt P10635)
# Experiment: Cytochrome panel assay with activity outcomes
# Conditions: recombinant CYP, pro-luciferin dealkylation, luminescence, p450-cyp2d6; series mostly up to 57.1 µM; activity, negative = inhibition: at the top concentration
# % is scaled to controls: 0 for no effect and ±100 for the full control effect.
# Sequence of Cytochrome P450 2D6 (Homo sapiens) (P10635 whole entry, looked up): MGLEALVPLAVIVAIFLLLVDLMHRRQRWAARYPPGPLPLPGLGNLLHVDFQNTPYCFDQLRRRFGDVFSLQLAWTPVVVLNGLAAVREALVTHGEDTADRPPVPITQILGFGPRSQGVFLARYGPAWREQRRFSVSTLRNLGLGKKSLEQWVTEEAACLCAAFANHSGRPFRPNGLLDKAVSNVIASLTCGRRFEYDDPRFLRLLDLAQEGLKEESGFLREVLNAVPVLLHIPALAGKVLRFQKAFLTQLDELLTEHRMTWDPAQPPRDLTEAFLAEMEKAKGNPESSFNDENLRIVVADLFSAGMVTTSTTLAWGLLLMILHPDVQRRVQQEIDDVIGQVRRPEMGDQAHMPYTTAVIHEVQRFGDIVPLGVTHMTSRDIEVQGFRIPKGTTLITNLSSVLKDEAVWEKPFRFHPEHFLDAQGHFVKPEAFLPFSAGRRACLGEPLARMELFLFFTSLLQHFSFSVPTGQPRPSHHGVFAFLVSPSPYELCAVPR
SMILES,"activity, negative = inhibition",AC50
CCOC(=O)N1CCN(S(=O)(=O)Cc2ccccc2)CC1,-6.68% (inactive),
Nc1c(S(=O)(=O)c2ccccc2)c2nc3ccccc3nc2n1Cc1ccco1,,25.1 µM (active)
CCCn1nc(Oc2nc(NCC)nc(NCC)n2)ccc1=O,,inactive
CCOC(=O)c1[nH]c2ccc(Cl)cc2c1-c1ccccc1,7.26% (inactive),
O=C(Nc1cccc(-c2nc3ncccc3o2)c1)c1sc2cc(Cl)ccc2c1Cl,-2.66% (inactive),
COc1cc(OC)c(C#N)c(S(=O)(=O)Cc2ccccc2)c1,-12.6% (inactive),
O=C(O)c1cc2cc(Cl)ccc2oc1=O,1.09% (inactive),
Cc1ccc(C(=O)C(OC(=O)CNS(=O)(=O)c2ccccc2)c2ccccc2)cc1 (centres undefined),15.4% (inactive),
CCCCCCCCCCCCCCCCCC(=O)O[C@H](CC(=O)O)C[N+](C)(C)C,10.3% (inactive),
CCOC(=O)c1cccc(C(=O)OCC)n1,16.1% (inactive),
COc1ccccc1CNc1cc(-c2cccc(NS(C)(=O)=O)c2)ncn1,-17.4% (inactive),
CN(C)c1ncc2nc(-c3cccs3)c(=O)n(Cc3cccs3)c2n1,2.06% (inactive),
Cc1ccc2c(c1)C1(SCCS1)C(=O)N2,-11.7% (inactive),
C[C@@H](C1=C(CCN(C)C)Cc2ccccc21)c1ccccn1,,12.6 µM (active)
O=C(Nc1ccccc1N1CCN(C(=O)c2ccc(Cl)cc2)CC1)c1cc(Br)ccc1Cl,-24.3% (inactive),
COc1ccc(-c2cnnn2-c2ccc(NC(=O)c3ccco3)cc2)cc1OC,,10 µM (active)
COC(=O)CCC(=O)NNC(=O)c1ccc(Br)cc1,-11.4% (inactive),
O=C(CCN1CCCCC1)c1csc2ccccc12,,1 µM (active)
CC(=O)Nc1ccc(Sc2ncccc2C(=O)Nc2ccc(F)cc2)cn1,2.14% (inactive),
C#CCSc1nnc(-c2cc3c(C(F)(F)F)nn(C)c3s2)n1C,-7.93% (inactive),
COCCCNC(=O)C(=O)N/N=C/c1ccc(OCC(=O)Nc2cccc(Cl)c2C)c(OC)c1,11% (inactive),
CC(=O)c1ccc(NC(=O)C2(c3ccccc3)CCOCC2)cc1,-8.6% (inactive),
CC(=O)NC1(c2ccc(F)cc2)CCN(C(=O)Nc2ccc(F)cc2F)CC1,-3.83% (inactive),
Cc1cc(C(=O)OCC(=O)NCCC(C)C)c2ccccc2n1,-7.33% (inactive),

SMILES,"activity, negative = inhibition",AC50
COCC(=O)N1CCC2(CC1)CCN(c1cccc(-c3ccccc3)c1)CC2,-17.3% (inactive),
Cc1ccc(C)n1N1C(=O)/C(=C\c2ccc(Cl)cc2)SC1=S,-11.4% (inactive),
O=C(Nc1ccc(Cl)cc1C(F)(F)F)c1ccc(Cl)cc1,,0.282 µM (active)
Cc1cc(OC(=O)c2cc(F)c(F)cc2Cl)nc(C)n1,0.508% (inactive),
O[C@@H](COc1ccc(Cl)cc1Cl)CN1CCCC1,,0.316 µM (active)
CC(CC(=O)O)(CC(=O)O)c1ccccc1,11.2% [at 11.4 µM] (inactive),
O=S(=O)(O)[C@@H](CO)c1ccccc1 (tested in a mixture with another compound),14% [at 11.4 µM] (inactive),
NCCNC(=S)S,-18.7% [at 11.4 µM] (inactive),
CCOC(=O)N1CCN(S(=O)(=O)c2ccc(C(=O)Nc3ccc(F)cc3F)cc2)CC1,-9.02% (inactive),
Cc1nc2cnc(N3CCN(C)CC3)nc2n(CCc2ccccc2)c1=O,,2.51 µM (active)
CC(NC(=O)OCc1ccccc1)C(=O)NCC1CCCO1 (centres undefined),13.2% (inactive),
COc1cnc(-c2ccccn2)nc1Sc1c(Cl)cccc1Cl,-25% (inactive),
COc1cccc(-c2ccc3ncnc(Nc4ccccc4)c3c2)c1,-7.86% (inactive),
N#CCCn1c(=O)c(-c2cc(F)cc(F)c2)nc2cnc(Nc3ccccc3)nc21,1.97% (inactive),
Cn1c(=O)oc2cc(S(=O)(=O)NCCC(=O)N3CC=C(c4ccccc4)CC3)ccc21,-29.6% (inactive),
O=C(COc1ccc(/C=N/NC(=O)c2ccccc2)cc1)Nc1ccc([N+](=O)[O-])cc1,-21% (inactive),
C=CCn1c(SCC(=O)Nc2ncc(Cc3ccc(Br)cc3)s2)nnc1-c1ccncc1,-19.6% (inactive),
CCOC(=O)CSc1ncc(OC)c(Sc2ccc(Cl)cc2)n1,-24.8% (inactive),
Cc1c(NC(=O)/C=C/C(=O)O)cccc1[N+](=O)[O-],0.595% (inactive),
Cc1ccc(S(=O)(=O)N[C@H](C(=O)N2CCC(C(=O)NCC(=O)O)CC2)C(C)C)cc1,5.93% (inactive),
COCCN1C(=O)C(=O)/C(=C(/O)c2cccc(OC)c2)C1c1ccc(C)o1 (centres undefined),5.43% (inactive),
COCCCNC(=O)/C=C/c1ccc(Cl)cc1,-4.47% (inactive),
COCCNc1ncnc2ccc(-c3ccoc3)cc12,0.232% (inactive),
S=C1SCN(CCN2CCOCC2)CN1Cc1ccccc1,,12.6 µM (active)
CN1CCN(c2nc3cc(C(F)(F)F)ccc3n3cccc23)CC1,-20.9% (inactive),

SMILES,"activity, negative = inhibition",AC50
N[C@H](Cn1ccc(=O)n(Cc2ccccc2C(=O)O)c1=O)C(=O)O,1.32% (inactive),
Cc1ccc(C(C2C(=O)CC(C)(C)CC2=O)C2C(=O)CC(C)(C)CC2=O)s1,2.33% (inactive),
Cn1sc(NC(=O)c2ccccc2)nc1=O,-0.613% (inactive),
COc1ccc(C(=O)N2CCC[C@@]3(CCN(C(=O)NC(C)C)C3)C2)cc1,-13.3% (inactive),
CC(=O)OC[C@@H]1O[C@H](C/C=N\O[C@@H](C)c2cc(-c3c(C)cc(C)cc3C)no2)C=C[C@@H]1OC(C)=O,-0.786% [at 11.4 µM] (inactive),
COc1ccc2c(C=Nc3c(C)n(C)n(-c4ccccc4)c3=O)c(O)n(Cc3ccco3)c(=O)c2c1,-13.3% (inactive),
CCOc1ccc(NC(=O)CSc2nc(C)c3c(c2C#N)CCCC3)cc1,-8% (inactive),
COc1ccc(NC(=O)c2ccc(-n3cccn3)nc2)c(OC)c1,0.442% (inactive),
O=C(Nc1ccc2ccccc2c1)[C@H]1C[C@@H]1[C@H](NP(=O)(c1ccccc1)c1ccccc1)c1ccccc1,14% (inactive),
Cc1ccc(S(=O)(=O)NCCSc2nnnn2C)cc1,2.18% (inactive),
Cc1ccc(S(=O)(=O)NNc2ccccc2)cc1,,7.94 µM (active)
CCc1c(C)sc(NC(=O)OC)c1C(N)=O,-1.65% (inactive),
CC1=C/C(=C(/c2ccc(O)c(C)c2)c2ccccc2C(=O)O)C=CC1=O,,1.58 µM (active)
O=C(CSc1c[nH]c2ccccc12)N1CCOCC1,-28.8% (inactive),
CCCCNCCOCCOc1ccc(C)cc1[N+](=O)[O-],,2 µM (active)
O=C(CSc1nnc2sc3ccccc3n12)NCc1ccco1,-17.7% (inactive),
COc1cccc(-c2nccc(NC3CCNCC3)n2)c1,-13.3% (inactive),
O=C(O)C1=C/C(=C(/c2ccccc2)c2cc(C(=O)O)c(O)c3ccccc23)c2ccccc2C1=O,14% [at 11.4 µM] (inactive) and -3.21% [at 11.4 µM] (inactive),
CCCNC(=O)OC[C@H]1O[C@@H](CCO/N=C\[C@@H](NS(=O)(=O)c2ccc(C)cc2)[C@H](C)/C=C\CC(=O)OC)C=C[C@@H]1Oc1ccc(OC)cc1,-7.16% [at 11.4 µM] (inactive),
CO[C@H]1COC(=O)C/C=C\[C@@H](C)[C@H](OC)COC(=O)CCC[C@@H]1C,17.9% [at 11.4 µM] (inactive),
O=C(NCCCN1CCN(c2cccc(Cl)c2)CC1)C1CCC(=O)N1Cc1ccccc1Cl (centres undefined),,5.01 µM (active)
Cc1ccc(NC(=S)N2CCN(C3CCCCC3)CC2)cc1,,14.1 µM (active)
O=C(CCCCCn1c(=O)[nH]c2ccsc2c1=O)NCc1ccc2c(c1)OCO2,,17.8 µM (active)
O=C(COc1ccc2ccccc2c1)NNC(=O)Cc1cccc2ccccc12,-1.19% (inactive),
COc1cccc(C2C3(C#N)C(N)=NC(OC)(OC)C23C#N)c1 (centres undefined),-23.1% (inactive),

SMILES,"activity, negative = inhibition",AC50
Cc1nn(C)c(Cl)c1NC(=O)OCc1ccc(Cl)cc1Cl,-12.9% (inactive),
Cc1ccc(C)c(N/C(N)=N/c2nc(C)cc(C)n2)c1,,0.794 µM (active)
CSc1nnc(-c2sccc2OCc2ccccc2)n1C,-13.6% (inactive),
COc1cccc(-c2cc(NCc3ccc(OC)cc3OC)ncn2)c1,,12.6 µM (active)
CC(=O)Nc1ccc(OC[C@@H](O)CNC(C)C)cc1,,inactive and 3.16 µM (active)
CCCOc1ccc(C2C(=O)N(C3CCCCC3)CC(=O)N2C2CC2)cc1OC (centres undefined),-0.0714% (inactive),
CC1CCCCN1c1cc(C#N)c(C#N)cc1[N+](=O)[O-] (centres undefined),-1.76% (inactive),
Cc1cc(C(F)F)n2nc(C(=O)Nc3cccnc3Cl)nc2n1,-5.89% (inactive),
COc1cccc(N(CC(=O)Nc2cccc(C(C)=O)c2)S(C)(=O)=O)c1,,0.141 µM (active)
CCCc1nnc(NC(=O)C(CC)OC(=O)c2cc(C)nc3ccccc23)s1 (centres undefined),-10.4% (inactive),
CCOc1cc(/C=N/NC(=O)CNc2cccc(C)c2)ccc1OC(=O)c1ccccc1,-19.5% (inactive),
CC(C)c1ccc(OCc2ccc(C(=O)N3CCN(c4ccccn4)CC3)cc2)cc1,7.85% (inactive),
CC1CCN(S(=O)(=O)c2ccc3c(c2)C(=NO)c2cc(S(=O)(=O)N4CCC(C)CC4)ccc2-3)CC1,0.589% (inactive),
CCCCNC(=O)CSc1nc2cc(OC)c(OC)cc2c(=O)n1Cc1ccc(OC)cc1,-21.3% (inactive),
CCSc1ccc2c(c1)N(CCCN1CCN(C)CC1)c1ccccc1S2,,2.51 µM (active)
O=C(c1c(O)c2ccc(Cl)cc2[nH]c1=O)C1CC1,,0.1 µM (active)
Cn1c(Oc2ccccc2)c(C=O)c2ccccc21,-8.7% (inactive),
Cc1cc2ccc(OC(=O)c3ccc(N=C(N)N)cc3)cc2oc1=O,-7.56% [at 11.4 µM] (inactive),
Cc1ccc2[nH]c(-c3ccccc3)c(CN(C)C)c(=O)c2c1,,0.0316 µM (active)
Cc1ccccc1S(=O)(=O)Oc1ccccc1C(=O)Oc1ccccc1,-7.88% (inactive),
Cn1c(=O)c(-c2ccc(Cl)cc2)nc2cnc(Oc3ccccc3)nc21,-0.772% (inactive),
COc1ccc2nc(NC(C)=O)sc2c1,-22% (inactive),
CN1CCN(c2nc(-c3cccnc3)nc3ccccc23)CC1,,10 µM (active)
Cn1c(=O)cc(OCC(=O)NCc2cccnc2)c2ccccc21,-25.4% (inactive),
